From PubChem BioAssay (NCI)
This is part of a sample that, as a whole, favours compounds with a hit. Of some 83,000 tested, about 20% had one in any assay.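 Plates (96-well) were seeded with cells, treated with compound at one concentration, and incubated for 48 hours before percent growth was determined.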 A number with no mark means an inactive call. The source made the active and inactive calls. The calls were made as follows: active = growth percent below 10; inactive = the rest.

Columns and labels:
Assay in all cases: NCI-60 one-dose screen, 48 h (100 = growth as untreated, 0 = no growth, -100 = all killed)
Conditions in all cases: 10 µM unless noted
[1] = system: NCI-H23 lung
[2] = system: NCI-H226 lung
[3] = system: NCI-H322M lung
[4] = system: HOP-62 NSCLC
[5] = system: NCI-H460 lung
[6] = system: HOP-92 NSCLC
[7] = system: NCI-H522 lung
[8] = system: A549/ATCC NSCLC
[9] = system: 786-0 renal
[10] = system: COLO 205 colon
[11] = system: DU-145 prostate
[12] = system: K-562 leukemia
[13] = system: MALME-3M melanoma
[14] = system: MDA-MB-231 breast
[15] = system: RXF 393 renal
[16] = system: SF-268 CNS
[17] = system: SF-295 CNS
[18] = system: SF-539 CNS
[19] = system: UACC-257 melanoma
[20] = system: M14 melanoma

Row | SMILES | growth [1] | growth [2] | growth [3] | growth [4] | growth [5] | growth [6] | growth [7] | growth [8] | growth [9] | growth [10] | growth [11] | growth [12] | growth [13] | growth [14] | growth [15] | growth [16] | growth [17] | growth [18] | growth [19] | growth [20]
1 | CCc1cccc2c1S/C(=C/c1ccc(OC)cc1)C2=O | 50.1% | 85.7% | 86.7% | 45.4% | 56% | 72.2% | 42.7% | 89% | 63.6% | 105% | 49.5% | 11.2% | 51.7% | 46.5% | 40.1% | 64.5% | 62.9% | 8.87% (active) | 72.6% | 28.3%
2 | CCc1nnc(NC(=O)c2nnn(-c3ccccc3)c2-c2ccco2)s1 | 91.7% | 90.9% | 94.2% | 92.9% | 83.7% | 91.3% | 90.9% | 96.9% | 105% | 109% | 101% | 71.8% | 98.9% | 92.9% | 100% | 107% | 87.2% | 99.7% | 102% | 98.4%
3 | COc1ccc(-c2c(C(=O)NS(C)(=O)=O)n(Cc3cccc(C(F)(F)F)c3)c3ccccc23)cc1 | 97.4% | 82.1% | 94.5% | 89.4% | 89.7% | 62.2% | 80.8% | 88.8% | 95.3% | 105% | 100% | 87.7% | 76.8% | 95.5% | 111% | 95% | 89.8% | 98.3% | 95.2% | 94.6%
4 | CC(=O)CC[C@H]1C(=O)N[C@@H](C(C)C)C(=O)N[C@@H](Cc2cc(O)cc(F)c2)C(=O)N2CCC[C@H](N2)C(=O)O[C@H](/C(C)=C/C=C/C(=O)OC(C)(C)C)C/C=C/C=C/[C@H](O)[C@H](C)[C@H]1O | 42.2% | 76.8% | 69.2% | 44.9% | 13.3% | 55.2% | 43.8% | 49.9% | 36.2% | 51.7% | 42.6% | 21.6% | 73.6% | 47.5% | -5.28% (active) | 54.4% | 50.2% | 66.8% | 53% | 54.9%
5 | NC1=C(c2nn[nH]n2)C(c2ccccc2Cl)c2ccc3ccccc3c2O1 (stereo not given) | 76.3% | 76.8% | 89.9% | 66.5% | 87.5% | 69.7% | 35.5% | 83.3% | 82.7% | 86.8% | 93.4% | 22.6% | 64% | 63.7% | 79.3% | 73.2% | 88.9% | 79.2% | 84.7% | 61.3%
6 | CCCCCCCCCCCCCCCCCCOc1ccc(CC(=O)OCC[N+](C)(C)C)cc1 | 93.3% | 95.1% | 103% | 108% | 100% | 103% | 95.7% | 94.6% | 93% | 115% | 99.9% | 47.7% | 113% | 110% | 90.1% | 104% | 97.6% | 97.9% | 108% | 91.5%
7 | COc1ccc(-c2cc(-c3ccc(Cl)cc3)c(C#N)c(=O)n2CCCCCC(=O)Nc2ccccc2N)cc1 | 63.1% | 72.9% | 61.4% | 41.8% | 26.7% | 13% | 33.7% | 35.7% | 41.5% | 10.1% | 49.8% | 15% | 39% | 55.6% | 29.8% | 75.9% | -19.5% (active) | 60% | 23.4% | -10.9% (active)
